From PubChem
This is a sample that favours compounds with a hit; in the whole collection about 6.5% have one here.
VACV mCherry inh: inhibitors of vaccinia virus infection (mCherry reporter signal) | Vaccinia virus mCherry reporter infection, fluorescence | Potency, µM (highest dose often 36.5 µM), hits mostly inhibitors | actives 0.63% (n = 310,000) | AID 720579; calls by dose curve; tested in A549 cells; further: nearly all actives have a fitted effect of over 35% in size
Vaccinia Venus: inhibitors of vaccinia virus (Venus reporter); Vaccinia virus Venus reporter expression, fluorescence; Potency, µM (top dose mostly 36.5 µM), actives largely listed as inhibitors; actives 0.46% (n = 330,000); AID 720580; calls by dose curve; tested in A549 cells; further: nearly all actives have a fitted effect of over 30% in size
HCMV inh: inhibitors of human cytomegalovirus | HFF cells, HCMV-luciferase reporter, 72 h; stronger effect = lower value | activity change, negative = inhibition, % at 57.5 µM | actives 4.5% (n = 410,000) | AID 1259415; in the data active means activity change below about -60%; inconclusive means no clear call, values can overlap the other calls; inactive means above about -39%
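Cell-based, HFFs, 1000 cells/well, 16 h 37C; cpds in DMSO + HCMV-luc, MOI 1 PFU/cell; 72 h 37C; OneGlo luminescence after 5 min RT; norm. to buffer vs Salinomycin 10uM.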
Lassa entry inh: blocks Lassa virus binding to or entry into cells. Lassa virus pseudotype entry inhibition, cell reporter. actives 1.2% (n = 300,000). Potency, µM (top dose mostly 37.9 µM), actives largely listed as inhibitors; calls by dose curve; tested in HEK293 cells; further: nearly all actives have a fitted effect of over 50% in size
FMDV antiviral: antivirals against foot and mouth disease virus. FMDV antiviral cell-based qHTS. Potency, µM (doses to about 57.9 µM), actives largely listed as inhibitors. actives 1.2% (n = 410,000); calls by dose curve; tested in HEK293T cells; further: read-out not given here; nearly all actives have a fitted effect of over 45% in size
MARV entry inh: Marburg virus entry inhibition; Marburg virus pseudotyped entry inhibition, cell reporter; Potency, µM (top dose mostly 37.8 µM), actives largely listed as inhibitors; actives 1.8% (n = 300,000); AID 540276; calls by dose curve; tested in HEK293 cells
Numbers stand for hits; . = inactive; ? = inconclusive; / = not tested or not shown; + = active, no number; ! = repeats disagree; [ ] = another dose, or the depositor's remark.

SMILES | VACV mCherry inh | Vaccinia Venus | HCMV inh | Lassa entry inh | FMDV antiviral | MARV entry inh
COc1ccc2cc(CN(Cc3cccnc3)Cc3nnnn3Cc3ccccc3)c(=O)[nH]c2c1 | . | . | . | ? | / | .
Cc1ccc(F)c(NC(=O)Nc2ccc3snnc3c2)c1 | . | . | -105.9 | . | . | .
Cc1ccc(NC(=O)C2CCCN(S(=O)(=O)c3c(C)nn(C)c3C)C2)c(C)c1 (configuration not stated) | . | . | . | . | . | .
CC1=Nc2ccccc2/C1=C/c1sc(=N)n(-c2nccs2)c1O | .[1.46 µM] | ? | / | 10µM | ? | 10µM
COc1cc2cc(CN(CCCN3CCOCC3)C(=O)Nc3ccc(F)cc3)c(=O)[nH]c2cc1OC | . | . | . | / | . | /
CC[C@H](C)[C@@H]1OC(=O)[C@@H](C)[C@@H](CC)NC(=O)[C@H](C)N(C)C(=O)C(C)(C)C(=O)C(C)NC(=O)[C@H](Cc2ccccc2)N(C)C(=O)[C@H](C(C)C)N(C)C(=O)CNC(=O)[C@H](CC(C)C)N(C)C(=O)CNC1=O (some centres not stated) | 2µM | 2.2µM | / | / | . | /
Cc1cc(C)c2nc(SCC(=O)Nc3ccccc3N3CCOCC3)c(C#N)cc2c1 | . | . | . | . | . | .
Cc1ccc(OCC(=O)NNC(=O)C2CCN(c3ncnc4sc(C)c(C)c34)CC2)cc1 | . | . | . | . | ? | .
O=C(NCCc1nnc2n1CCN(Cc1c(F)cccc1F)CC2)c1ccco1 | . | . | / | / | . | /
CC(=NNC(=S)N1CC2CCC(CC2)C1)c1cnccn1 | 16µM | ? | -96 | 0.28µM | . | ?
CC1Cc2ccccc2N1S(=O)(=O)c1nnc(NC(=O)c2cccc(F)c2)s1 (configuration not stated) | . | . | . | . | ? | /
CCOC(=O)[C@]12Cc3cc(Cl)ccc3[C@H]1N(C)C(=O)c1cc(OC)ccc12 | ? | ? | -96 | / | 16µM | /
CC(C)(C)C(=O)COc1ccccc1[N+](=O)[O-] | . | . | ? | . | . | ?
Cc1ccc2[nH]cc(C(O)c3c[nH]c4ccc(C)cc34)c2c1 | . | . | / | / | / | /
CCOC(=O)N1CCN(CCC(=O)Nc2cccc(F)c2)CC1 | . | . | . | . | . | .
O=C(NC1CCCCCCC1)C1c2ccccc2C(=O)N1Cc1cccs1 (configuration not stated) | . | . | . | ? | . | .
COc1ccc(-c2onc(C)c2C)cc1S(=O)(=O)Nc1cc(Cl)ccc1C | . | ? | . | ? | . | /
CN(C)Cc1c(O)ccc2c1O/C(=C\C=C\c1ccccc1)C2=O | . | . | -65 | / | . | /
CCC(=O)NC(/C=C/c1ccccc1)c1cc([N+](=O)[O-])c2cccnc2c1O (configuration not stated) | / | / | . | / | / | /
CCOC(=O)C1C(C(=O)Nc2cccc(C(F)(F)F)c2)C1C(=O)NC(C)C (configuration not stated) | . | . | . | ? | 32µM | .
COc1cccc(COC(=O)c2nn(-c3ccccc3)nc2N)c1 | . | . | . | ? | 25.1µM! | ?
CC(C)n1c(NCCc2ccccc2)nc2c1c(=O)n(C)c(=O)n2C | . | . | -87 | ? | 16µM | ?
CCC(=O)N1CCc2cc(Br)cc(S(=O)(=O)NCCCN(C)Cc3ccccc3)c21 | . | . | -67.3 | . | . | ?
COc1ccc2nc(NC(=O)c3nc(S(=O)(=O)Cc4cccc(C)c4)ncc3Cl)sc2c1 | ? | ? | -100 | ? | ? | ?
CNC(=O)CN1C(=O)COc2ccc(S(=O)(=O)N3CCCCCC3)cc21 | . | . | . | . | . | ?
SMILES | VACV mCherry inh | Vaccinia Venus | HCMV inh | Lassa entry inh | FMDV antiviral | MARV entry inh
Cn1ccc2cc3c(cc21)CCN3C(=O)Nc1cccnc1 | . | . | . | ? | . | ?
O=C1NC[C@H](Cc2ccccc2)N(C[C@H]2CCCN2C[C@H](Cc2ccccc2)N2C[C@H](Cc3ccc(O)cc3)N(CCc3ccccc3)C(=O)C2=O)C1=O | . | . | -73 | / | . | /
Cc1cc(OCc2nc(N)nc(N)c2-c2ccc(Cl)c(Cl)c2)ccc1[N+](=O)[O-] | 0.89µM | 1µM | -100 | 1µM | 25µM | ?
O=C(N[C@H]1CC[C@@]23CCCN2C(=O)CCC[C@H]3[C@H]1Cc1ccccc1)c1cccnc1 | / | / | . | / | / | /
Cc1cc2nc(-c3ccccc3)c(-c3c(F)cc(F)cc3F)nc2cc1C | / | / | . | / | / | /
COc1cc2ccccc2cc1C(=O)N1CCN(c2ccccn2)CC1 | . | . | -62.7 | . | . | ?
CCc1ccc(Nc2n[n+](-c3ccccc3)c(-c3ccc(OCc4ccccc4)cc3)s2)cc1 | . | ? | -96 | / | . | /
CCCc1ccc(NC(=O)C2CCN(c3cnccn3)CC2)cc1 | . | . | -64! | . | . | .
COc1cccc(C(=O)N2CCOCC2)c1 | . | . | . | . | . | .
O=C(NCc1ccccc1)O[C@H]1CC[C@@]23CCCN2C(=O)CCC[C@H]3[C@H]1Cc1ccccc1 | / | / | . | / | / | /
CC(C)c1c(C(=O)NCC(C)(C)N2CCOCC2)cnn1-c1nccc(-c2cccs2)n1 | . | . | / | / | . | /
Cc1ccc(CCNC(=O)C2CCN(S(=O)(=O)c3ccc4c(c3)NC(=O)C(C)S4)CC2)cc1 (configuration not stated) | . | . | ? | ? | 32µM | ?
CCc1ccc(N/C(N)=N/c2nc(CSc3ccccn3)cc(=O)[nH]2)cc1 | . | . | -84.6 | ? | ? | ?
CSc1cccc(NC(=S)N(CCCN2CCCC2)Cc2cccn2Cc2ccc(Cl)cc2)c1 | ? | ? | ? | 2.8µM | 40µM | 6.3µM
CCn1c(=O)c(=O)[nH]c2cc(C(=O)NC3CC3)ccc21 | . | . | . | . | . | .
CCOC(=O)C(=Cc1ccc(-n2cncn2)cc1)C(=O)OCC | ? | ? | -100 | 11µM | 28µM | ?
COc1cc(OC)cc(-c2cc3nc(C)c(CCC(=O)Nc4ccccc4OC)c(C)n3n2)c1 | . | . | -61.6 | ? | ? | ?
Cc1ccc(Cl)cc1-n1ncc2c(Nc3ccc4c(c3)OCCO4)ncnc21 | . | . | -88 | ? | ? | /
COc1cc(CNc2ncnc3c2ncn3[C@H]2CN(Cc3ccc(-c4ccccc4)cc3)C[C@@H](CO)O2)cc(OC)c1OC | 12.6µM | ? | -65.9 | / | ? | /
O=C(Nc1ccc(S(=O)(=O)C(F)F)cc1)c1ccc2c(=O)n3c(nc2c1)CCC3 | . | . | . | . | ? | .
CNC(=O)[C@@H]1C[C@H](NC2CCCCCCC2)CN1Cc1cccc(OC)c1OC | . | . | / | / | . | /
CCN(CC)CCN(C(=O)c1ccc2c(c1)CCCC2)c1nc2ccc(C)cc2s1 | . | . | . | ? | ? | 10µM
COc1ccc2nc(NC(=O)c3nc(SCc4cccc(C)c4)ncc3Cl)sc2c1 | ? | ? | . | . | . | .
COc1ccc(Cl)cc1NC(=O)CCc1c(C)nc2c(c1C)c(=O)n(C)c(=O)n2C | . | . | . | . | . | .
COc1ccc(NS(=O)(=O)c2cc(NC(=O)[C@H](C)NC(N)=O)ccc2N2CCCC2)cc1 | . | . | -85 | . | . | .
SMILES | VACV mCherry inh | Vaccinia Venus | HCMV inh | Lassa entry inh | FMDV antiviral | MARV entry inh
Cn1c(SCC(=O)N/N=C/c2ccc([N+](=O)[O-])s2)nnc1-c1ccccc1 | 28µM | ? | -91 | ? | ? | ?
Cc1sc2ncnc(N3CCC(C(=O)NNC(=O)COc4ccccc4F)CC3)c2c1C | . | . | . | . | 25.1µM | .
CC(C)(O)/C=C/C(=O)C(C)(O)C1C(O)CC2(C)C3CC=C4C(C=C(O)C(=O)C4(C)C)C3(C)C(=O)CC12C (configuration not stated) | 7.9µM | 28µM | -97 | 0.32µM | . | 0.11µM
COc1ccccc1CNc1ncnc2c1nc1n2CCCC1 | . | . | . | ? | . | ?
O=C(COc1ccc(C(=O)c2ccccc2)cc1)NC1CCCCCC1 | . | . | ? | ? | ? | ?
CCOc1ccc(CCN2C(=S)N([C@@H](Cc3ccc(O)cc3)CN3CCCC3CN3C(=S)NC[C@@H]3Cc3ccc(O)cc3)C[C@@H]2CC(C)C)cc1 (some centres not stated) | ? | ? | -80 | / | ? | /
CN(C)CCCNS(=O)(=O)c1ccc(N2CCC(c3ccc(Cl)cc3)=N2)cc1 | / | / | -102 | / | / | /
O=C(Nc1cccc(S(=O)(=O)N2CCOCC2)c1)c1ccc2c(=O)n3c(nc2c1)CCCCC3 | ? | ? | -84.0 | ? | ? | ?
CCN(CC)CCCN(C(=O)c1ccc(Br)cc1)c1nc(-c2ccc(OC)cc2)cs1 | ? | . | . | ? | . | 3.5µM
